M1 ag – agonists of human M1 muscarinic receptor; P11229; CHO-K1 hM1, Fluo-8 calcium fluorescence, agonist mode; 0% DMSO, 100% acetylcholine EC100; activation, % at 3 µM; actives 0.33% (n = 360,000); AID 588814;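 active means activation above the run's mean compound activation plus 3 SD, cut at about 16% in these data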;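 further: peak over basal fluorescence ratio within a 140 s kinetic read after compound addition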
Target sequence (P11229 whole entry, looked up): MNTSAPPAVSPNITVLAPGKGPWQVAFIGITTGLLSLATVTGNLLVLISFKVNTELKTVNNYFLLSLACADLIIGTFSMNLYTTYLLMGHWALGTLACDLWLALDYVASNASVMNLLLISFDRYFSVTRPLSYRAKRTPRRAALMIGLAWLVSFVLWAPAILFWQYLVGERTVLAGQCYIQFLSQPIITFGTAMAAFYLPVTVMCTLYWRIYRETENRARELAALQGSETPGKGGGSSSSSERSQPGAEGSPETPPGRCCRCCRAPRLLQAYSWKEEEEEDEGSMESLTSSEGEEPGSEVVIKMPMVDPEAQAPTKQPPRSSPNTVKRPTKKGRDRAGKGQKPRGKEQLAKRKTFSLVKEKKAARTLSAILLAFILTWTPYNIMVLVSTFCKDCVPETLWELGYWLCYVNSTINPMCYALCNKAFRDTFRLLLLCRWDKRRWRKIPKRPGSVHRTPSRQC
CHO-K1 Ca ag – nonselective activator or artifact in parental CHO-K1 cells | AID 602248 | actives 0.48% (n = 360,000) | Fluo-8 calcium fluorescence; scaled to maximal ATP response, vehicle zero | activation, % at 3 µM; in the data active means activation above about 15%;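 further: untransfected CHO-K1 host cells lacking M1 receptor as counterscreen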
CHRM1 antagonist – blocks human M1 muscarinic receptor; P11229; CHO-K1 hM1, Fluo-8 calcium fluorescence, ACh EC80 antagonist; inhibition, % at 3 µM; actives 1.3% (n = 360,000); AID 588852;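 active means percent inhibition above its own plate's cutoff, namely the mean of that plate's compound wells plus 3 SD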;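 further: peak over basal fluorescence ratio during 140 s after agonist addition; 0% = ACh EC80 plus DMSO and 100% = DMSO alone without agonist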
CHO-K1 Ca antag – M1 antagonist counterscreen hit in parental CHO-K1 cells; ATP-induced calcium, Fluo-8 fluorescence; inhibition, % at 3 µM; actives 0.6% (n = 360,000);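 active means inhibition above a per-plate cutoff, the plate's mean sample inhibition plus 3 SD, cut at about 24% in these data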;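 further: 0% = DMSO plus EC80 ATP and 100% = DMSO alone without ATP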
CHRM1 PAM – positive allosteric modulators of human M1 muscarinic receptor. P11229. CHO-K1 hM1, Fluo-8 calcium fluorescence, ACh EC20; 0% = ACh EC20, 100% = maximal ACh. activation, % at 3 µM. actives 0.088% (n = 360,000). AID 588819; in the data active means activation above about 19%, passing the limit was not always enough
M1 PAM parental – nonselective activator or artifact in parental CHO-K1 calcium assay; actives 0.02% (n = 360,000); ATP EC20, Fluo-8 calcium fluorescence; 0% at ATP EC20, 100% at ATP max; activation, % at 3 µM;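 active means activation above the run cutoff, the mean activation of all test compounds plus 3 SD, cut at about 40% in these data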;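 further: peak over basal fluorescence ratio in a 140 s read after ATP addition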
* = called active by the depositor; . = not tested or not shown. Most compounds without a hit are left out; they make up all but 2.3% or so of the library.

SMILES	M1 ag	CHO-K1 Ca ag	CHRM1 antagonist	CHO-K1 Ca antag	CHRM1 PAM	M1 PAM parental
O=C(Nc1ccc(Cl)cc1)Nc1nc(-c2ccccc2O)cs1	9	17*	35*	15	-11	-9
O=C(CN1C(=O)COc2ccccc21)NCCN1CCOCC1	-6	0	4	-7	1	16
Nc1c(C(=O)NCc2ccccc2)nnn1Cc1ccc(F)cc1	20*	4	-5	-9	4	17
COc1ccc(N(CC(=O)Nc2ccccc2OC)S(=O)(=O)c2ccc(OC)c(OC)c2)cc1	-6	2	-6	15	1	-16
Cc1ccc(SCC(=O)OCC(=O)N(C)CC(=O)Nc2ccc(F)cc2)cc1C	32*	46*	-7	-16	7	18
CCC(C)(C)C1CCC(NC(=O)c2ccc(S(=O)(=O)N3CCOCC3)cc2)CC1 (stereo not given)	-9	0	1	-25	4	14
O=C(c1ccco1)N1CCN(C(c2ccccc2Cl)c2nnnn2Cc2ccco2)CC1 (stereo not given)	2	4	29*	18	-16	-9
COc1cccc(CNC(=O)[C@@H]2CCCN2C(=O)[C@H]2CCCCN2C(=O)c2cccc3ccccc23)c1	.	6	.	6	.	-1
CCOC(=O)C1CCCN(C(=O)Nc2cccc(Cl)c2)C1 (stereo not given)	55*	1	20	-12	-24	24
O=C(C1CC1)N1CCN(Cc2ccccc2)CC1	-3	0	-12	-1	9	11
Cc1ccnc2nc(C(=O)OCC(=O)NC3CCC(C)CC3)nn12 (stereo not given)	-4	0	-13	-7	8	3
O=C(Oc1ccc(C(=S)N2CCOCC2)cc1)c1cccc([N+](=O)[O-])c1	-5	0	12	29*	-7	-26
OCC[C@@H]1C[C@@H](O)[C@H](O)[C@@]2(CCc3ccccc3CO2)O1	-3	1	5	-10	0	8
O=C1NC[C@H](c2ccccc2)OC(=O)[C@@H](Cc2ccc(F)cc2)C/C=C\C[C@H]1CC(=O)N(CCO)Cc1ccccc1	-2	12	34*	-6	-14	2
OC(c1cc(C(F)(F)F)nc2c(C(F)(F)F)cccc12)C1CCCCN1 (stereo not given)	-2	2	-20	20	5	-3
COc1ccc(NC(=O)Cc2nnc(SCC(=O)NC3=NCCS3)n2C)cc1	-4	11	-8	-3	8	2
O=C(Cc1ccccc1)Nc1cccc(-c2nnc(-c3ccco3)o2)c1	-3	4	-17	-10	-6	19
C#CCOCCOCCOCCNc1nc(N2CCN(C(=O)CCCCCCCCCCNC(=O)[C@H](CCCCN)n3cc(CCCC(=O)O)nn3)CC2)nc(N2CCN(C(=O)CCCCCCCCCCNC(=O)[C@@H]([C@H](C)O)n3cc(C)nn3)CC2)n1	6	1	-17	-17	13	8
CC1=CC(C)(C)N(C(=O)c2ccc(F)cc2)c2cc3c(cc21)OCO3	18*	5	10	-5	8	28
CCOc1cc(N2CCOCC2)c(OCC)cc1NC(=O)c1c(-c2ccccc2Cl)noc1C	-2	1	-1	-16	1	12
Fc1ccc(NC(=S)NCCc2ccc(Cl)cc2)cc1	-1	7	10	5	-8	11
Cc1cccc2sc(NNC(=O)c3ccc(S(=O)(=O)N4CCCC(C)C4)cc3)nc12 (stereo not given)	-1	1	67*	5	-16	-7
CCN(CC)S(=O)(=O)c1ccc(NC(=O)c2ccc(N(C)S(C)(=O)=O)cc2)cc1	0	4	6	9	-11	-5
Cc1ccc([N+](=O)[O-])cc1NC(=O)c1ccc(-c2ccccc2)cc1	-2	0	23	24*	-8	-6
CCOC(=O)N1CCN(C(=O)c2ccc3c(=O)n(CCC4=CCCCC4)c(=O)[nH]c3c2)CC1	-5	1	66*	6	-23	-4
SMILES	M1 ag	CHO-K1 Ca ag	CHRM1 antagonist	CHO-K1 Ca antag	CHRM1 PAM	M1 PAM parental
O=C(CSc1n[nH]c(-c2ccco2)n1)Nc1ccccc1	-2	0	-7	-13	7	7
COc1ccccc1NC(=O)c1ccc(NC(=O)COC(=O)C2CCCCC2)cc1	-7	19*	-7	7	-1	7
CCCN(CCC)CCCNc1ccc(C(=O)Nc2cccc(OC)c2)cc1[N+](=O)[O-]	-7	1	40*	-15	-24	6
O=C(O)c1cc(S(=O)(=O)NC(CO)C(O)c2ccc([N+](=O)[O-])cc2)ccc1Br (stereo not given)	-4	1	-13	-3	6	-8
COc1ccc(OCC(=O)Nc2nccs2)cc1	-4	17*	-4	-5	6	13
COc1ccc(C(=O)OCC[N+]2(C)CCCCC2)cc1	-4	5	-7	-9	6	22
CC1CCN(CCCCOc2cccc(C(C)C)c2)CC1	-5	1	70*	10	-31	-24
COC(=O)c1ccc(OCC(=O)c2ccccc2)cc1	-3	1	12	-13	-8	12
Cc1cc(OCC(=O)Nc2ccncc2)c(C)cc1Br	4	14	37*	32*	-19	-15
Cc1cc(C(=O)CN2C(=O)NC(C)(c3ccc(F)c(F)c3)C2=O)c(C)n1C1CC1 (stereo not given)	22*	12	-7	-2	5	21
CCCn1c(=O)c(C(=O)NCc2ccncc2)c(O)c2ccccc21	-2	-1	-13	29*	7	1
CCOC(=O)N1CCC(NCCNC(=O)c2cccs2)CC1	31*	0	21	4	-12	-1
CCCc1cc(=O)[nH]c2nnc(SCC(=O)Nc3cccc(NC(C)=O)c3)n12	20*	0	2	11	16	-23
O=C(c1cc(=O)[nH]c2ccccc12)N1CCN(S(=O)(=O)c2ccc(Cl)cc2)CC1	-1	9	23	-7	-10	-1
O=C1/C(=C/c2ccccc2)CCC1C1CCCC1 (stereo not given)	-4	0	-9	9	6	-8
NC(=O)c1nsc(C(=O)N(Cc2ccco2)C(C(=O)NCc2ccc(F)cc2)c2ccc(O)cc2)c1N (stereo not given)	0	9	23	3	-12	-9
CC(=O)c1ccc(N(C(=O)CS(=O)CC(=O)Nc2ccc(F)cc2)C(C(=O)NC2CCCCC2)c2cccs2)cc1 (stereo not given)	-5	-1	-2	25*	-1	-11
Cn1c(=O)c(NCCO)c2c3c(cccc31)C(=O)c1ccccc1-2	70*	34*	6	18	-16	-3

Screens as filed in PubChem.
